{
  "source": "PubChem BioAssay AID2284323",
  "about": "(EPA ToxCast)",
  "note": "Several values for one entry are separate records, joined by “and”; a condition that tells them apart may be missing. Equal values may be shown once. Activity calls are given as the source filed them. The calls were made as follows: active = hit-call score of the fitted dose curve at least 0.9, where 1 is the maximum; inactive = score below 0.9.",
  "data": [
    {"system": "NCBI gene 447152", "experiment": "CCTE_GLTED_xIYD: CCTE's Xenopus Iodotyrosine Deiodinase (xIYD) Inhibition Assay, Great Lakes Toxicology and Ecology Division (GLTED) Lab", "experimental": "CCTE_GLTED_xIYD is a cell-free, single-readout assay that uses Xenopus (frog) iodotyrosine deiodinase (xIYD) enzyme from liver microsomes. Assay is based on iodide release measured by the Sandell-Kolthoff method and is run in 96-well plate format with assay plates run in triplicate (n=3) with measurements taken at 3 hours after chemical dosing. Platewise-normalization was used based on positive control (3-Nitro-L-tyrosine, MNT) and negative/solvent controls (DMSO, NaOH).CCTE_GLTED_xIYD is the assay component measured from the CCTE_GLTED_xIYD assay. It measures substrate involved in regulation of catalytic activity using spectrophotometry. The assay measures the deiodination activity of Xenopus (frog) IYD on the substrate monoiodotyrosine (MIT). After 3h incubation of substrate, enzyme, and test chemical, the components are applied to a 96-well Dowex column. Free iodide is not retained by the column and is separated from interfering assay components. The free iodide is measured by the Sandell-Kolthoff reaction in which the rate of reduction of cerium (Ce+4 to Ce+3) by arsenic (As+3 to As+5) is increased by the presence of iodide. This is observed as the loss of yellow color in the reaction and the quantified by the change in absorbance at 420 nm. The change in reaction rate is proportional to the amount of iodide present.Data from the assay component CCTE_GLTED_xIYD was analyzed at the assay endpoint CCTE_GLTED_xIYD in the positive analysis fitting direction relative to DMSO as the negative control and baseline of activity. Using a type of enzyme reporter, loss-of-signal activity can be used to understand iodotyrosine deiodinase activity. To generalize the intended target to other relatable targets, this assay endpoint is annotated to the 'dehalogenase' intended target family, where the subfamily is 'iodotyrosine deiodinase'.\nHuman transthyretin (TTR) assay, developed at Great Lakes Toxicology and Ecology Division (GLTED) within the EPA's Center for Computational Toxicology and Exposure (CCTE), is designed to test the chemicals' ability to displace T4 from the TTR protein. TTR (0.125uM) is incubated in presence of test chemical for 2 hours during which disrupting chemicals displace ANSA from the TTR protein. Results read fluorescence at 380 excitation and 475 emission.", "values": [
      {"smiles": "O=C(O)C(F)(F)C(F)(F)C(F)(F)C(F)(F)C(F)(F)C(F)(F)C(F)(F)C(F)(F)F", "AC50": "39.2 µM (active)"},
      {"smiles": "O=S(=O)(O)C(F)(F)C(F)(F)C(F)(F)C(F)(F)C(F)(F)C(F)(F)C(F)(F)C(F)(F)F", "AC50": "36.4 µM (active) and 27.5 µM (active)"},
      {"smiles": "NS(=O)(=O)C(F)(F)C(F)(F)C(F)(F)C(F)(F)C(F)(F)C(F)(F)C(F)(F)C(F)(F)F", "AC50": "61.2 µM (active)"},
      {"smiles": "O=C(O)C(F)(F)C(F)(F)C(F)(F)C(F)(F)C(F)(F)C(F)(F)C(F)(F)C(F)(F)C(F)(F)C(F)(F)F", "AC50": "35.9 µM (active)"},
      {"smiles": "O=C(O)C(F)(F)C(F)(F)C(F)(F)C(F)(F)C(F)(F)C(F)(F)C(F)(F)C(F)(F)C(F)(F)F", "AC50": "73.7 µM (active)"}
    ]}
  ]
}
